From PubChem BioAssay (EPA / NIEHS)
Values joined by “and” are separate entries in the source; they are usually repeats but may differ in a detail not shown here. Equal values may be shown once. Results filed as inconclusive are left out. Some compounds were tested as several samples or in several runs, with calls that do not always agree. Active and inactive are the calls of the source. The calls were made as follows, unless noted: active = hit-call score of the fitted dose curve at least 0.9, where 1 is the maximum; inactive = score below 0.9.

How the values were obtained:
[1] = APR_HepG2_CellCycleArrest_1hr: Apredica 1-hour HepG2 Assay for Cell Cycle Arrest (AID 2282666); settings: high-content imaging, actives raise or lower the signal
Procedure, shortened: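 HepG2 cells exposed for 1 h to 0.39–200 uM compound (0.5% DMSO). Fixed, Hoechst-stained nuclei imaged by ArrayScan; DNA content quantified by Cell Cycle analysis; bidirectional fit against DMSO.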

[2] = ACEA_ER_80hr: ACEA Biosciences xCELLigence Real-Time Cell Analysis on Estrogen Receptor Agonism for Proliferation (AID 2282667; active = hit-call score of the fitted dose curve at least 0.9, where 1 is the maximum); settings: T47D proliferation, impedance (xCELLigence), 80 h
Procedure, shortened: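 Impedance readout (RT-CES) of T47D proliferation at 80 h post-dose; gain of signal vs DMSO baseline. Compounds: 8 conc, 1:4 serial, top 100 uM final, ≤0.5% DMSO; biological duplicate.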

[3] = APR_HepG2_MicrotubuleCSK_1hr: Apredica 1-hour HepG2 Assay for Microtubule CSK Stabilty (AID 2282669); settings: HepG2 microtubule cytoskeleton imaging, actives raise or lower the signal
Procedure, shortened: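 HepG2 cells exposed 1 h to 0.39–200 uM compound (0.5% DMSO, duplicates), then formaldehyde-fixed, permeabilized and immunostained for alpha-tubulin with Hoechst nuclei. Imaged by ArrayScan high-content analysis; bidirectional fit versus DMSO.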

[4] = APR_HepG2_NuclearSize_1hr: Apredica 1-hour HepG2 Assay for Nuclear Size (AID 2282670); settings: high-content imaging, actives raise or lower the signal
Procedure, shortened: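 HepG2 cells dosed 1 hr with 0.39–200 uM compound (0.5% DMSO), formaldehyde-fixed, Hoechst 33342-stained and imaged at 20x; nuclear diameter from nuclear stain, fitted bidirectionally against DMSO.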

[5] = APR_HepG2_p53Act_1hr: Apredica 1-hour HepG2 Assay for p53 Activation (AID 2282671); settings: high-content imaging, actives raise or lower the signal
Procedure, shortened: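 HepG2 cells treated 1 h with compound at 0.39–200 uM (10 concentrations, duplicate) in 0.5% DMSO. Formaldehyde-fixed, permeabilised cells immunostained for p53 with Hoechst 33342; high-content imaging, bidirectional fit versus DMSO.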

[6] = APR_HepG2_P-H2AX_1hr: Apredica 1-hour HepG2 Assay for H2AX Phosphorylation (AID 2282673); settings: high-content imaging, actives raise or lower the signal
Procedure, shortened: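 HepG2 dosed 1 hr at 0.39-200 uM (0.5% DMSO final), duplicate. Fixed in 3.7% formaldehyde, Triton permeabilized, immunostained for phospho-histone H2A.x (1:200) with Hoechst 33342; ArrayScan 20x imaging, bidirectional fit vs DMSO.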

[7] = APR_HepG2_MitoMembPot_1hr: Apredica 1-hour HepG2 Assay for Mitochondrial Membrane Potential (AID 2282675); settings: imaging, actives raise or lower the signal
Procedure, shortened: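 HepG2 cells dosed 1 hour with 0.39–200 uM compound in duplicate, 0.5% DMSO final. MitoTracker Red CMXRos (250 nM, 30 min) loaded before formaldehyde fixation; fluorescence quantified by high-content imaging, bidirectional fitting versus DMSO.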

[8] = APR_HepG2_CellCycleArrest_24hr: Apredica 24-hour HepG2 Assay for Cell Cycle Arrest (AID 2282905); settings: imaging, actives raise or lower the signal;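 also: cell cycle arrest scored as ratio of 2N to 4N nuclear DNA content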
Procedure, shortened: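 Cell cycle arrest is scored from nuclear DNA content measured by high-content imaging of Hoechst 33342-stained HepG2 cells following 24-hour treatment at ten concentrations up to 200 uM, with DMSO as baseline.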

[9] = APR_HepG2_StressKinase_1hr: Apredica 1-hour HepG2 Assay for Stress Kinase (AID 2282906); settings: HepG2 stress kinase (phospho-c-Jun) imaging, actives raise or lower the signal
Procedure, shortened: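 HepG2 cells dosed 0.39-200 uM (0.5% DMSO) for 1 h, then formaldehyde-fixed. Stress kinase read by phospho-c-Jun immunofluorescence using high-content imaging; bidirectional fit vs DMSO.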

[10] = APR_HepG2_NuclearSize_24hr: Apredica 24-hour HepG2 Assay for Nuclear Size (AID 2282907); settings: high-content imaging, actives raise or lower the signal
Procedure, shortened: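 Compounds in DMSO (final 0.5%) were added to human HepG2 hepatoma cells at ten concentrations up to 200 uM for 24 hr. Fixed nuclei were stained with Hoechst 33342, and nuclear diameter was quantified from automated images.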

[11] = APR_HepG2_CellLoss_24hr: Apredica 24-hour HepG2 Assay for Cell Loss (AID 2282908); settings: high-content imaging;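 as to AC50: fit in both directions so a hit may be cell loss or gain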
Procedure, shortened: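 Cell number is quantified by fluorescence imaging of Hoechst 33342-stained nuclei following dosing at 0.39–200 uM in 0.5% DMSO. Curves are fitted in both directions from the DMSO baseline.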

[12] = APR_HepG2_MicrotubuleCSK_24hr: Apredica 24-hour HepG2 Assay for Microtubule CSK Stabilty (AID 2282909); settings: HepG2 microtubule cytoskeleton imaging, actives raise or lower the signal
Procedure, shortened: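 Steps: dose HepG2 for 24 h (0.39–200 uM, 0.5% DMSO); fix 30 min in 3.7% formaldehyde at room temperature; permeabilize; stain alpha-tubulin 60 min; image microtubule cytoskeleton at 20x. Signal change fitted in both directions relative to DMSO.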

[13] = APR_HepG2_MitoticArrest_24hr: Apredica 24-hour HepG2 Assay for Mitotic Arrest (AID 2282910); settings: high-content imaging, actives raise or lower the signal
Procedure, shortened: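 HepG2 cells, 24 h exposure at 0.39-200 uM (10 concentrations, duplicate, 0.5% DMSO). Fixed, stained for phospho-histone H3 with Hoechst; imaged by high-content microscopy, bidirectional fit versus DMSO.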

[14] = APR_HepG2_MitoMass_24hr: Apredica 24-hour HepG2 Assay for Mitochondrial Mass (AID 2282912); settings: high-content imaging, actives raise or lower the signal
Procedure, shortened: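 The liver line HepG2 was dosed in duplicate across a 0.39–200 uM series, with final DMSO held at 0.5% v/v, and harvested at 24 hr. High-content imaging measured mitochondrial dye staining.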

[15] = APR_HepG2_p53Act_24hr: Apredica 24-hour HepG2 Assay for p53 Activation (AID 2282913); settings: high-content imaging, actives raise or lower the signal;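 also: p53 protein immunofluorescence averaged per cell in HepG2 with Hoechst nuclei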
Procedure, shortened: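 Read-out: Cy5 immunofluorescence for p53 in fixed, permeabilized HepG2, imaged by HCS with Hoechst-defined nuclei. Dosing was 24 hr at 0.39–200 uM in 0.5% DMSO. Curves were fitted bidirectionally relative to DMSO.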

[16] = APR_HepG2_CellCycleArrest_72hr: Apredica 72-hour HepG2 Assay for Cell Cycle Arrest (AID 2282914); settings: high-content imaging, actives raise or lower the signal
Procedure, shortened: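 HepG2, 72 hr exposure, 10-point 0.39–200 uM, duplicate, 0.5% DMSO final. Fix 3.7% formaldehyde 30 min RT, Triton X-100 0.5%, Hoechst 33342 2 ug/mL. ArrayScan 20x, six fields/well; DNA content per nucleus; bidirectional fit vs DMSO.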

[17] = APR_HepG2_CellLoss_1hr: Apredica 1-hour HepG2 Assay for Cell Loss (AID 2282668); settings: high-content imaging;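 also: curves fitted both ways against DMSO so gain or loss of cells counts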
Procedure, shortened: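 HepG2 cells were treated for 1 h with compound at 0.39–200 uM, in duplicate, in 0.5% DMSO. After formaldehyde fixation, Hoechst 33342-stained nuclei were imaged on an ArrayScan to count cells. Data were fitted bidirectionally versus DMSO.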

[18] = APR_HepG2_MitoticArrest_1hr: Apredica 1-hour HepG2 Assay for Mitotic Arrest (AID 2282672); settings: high-content imaging, actives raise or lower the signal
Procedure, shortened: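 HepG2 cells exposed 1 hr to compounds at 0.39–200 uM (0.5% v/v DMSO final), then fixed in 3.7% formaldehyde and immunostained for phospho-histone H3 with Hoechst 33342. Mitotic arrest scored by automated fluorescence imaging, fitted bidirectionally versus DMSO.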

[19] = APR_HepG2_MitoMembPot_24hr: Apredica 24-hour HepG2 Assay for Mitochondrial Membrane Potential (AID 2282911); settings: imaging, actives raise or lower the signal
Procedure, shortened: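 HepG2, 24 hr dosing, 10 concentrations 0.39–200 uM, 0.5% DMSO final. Live-cell MitoTracker Red CMXRos 250 nM 30 min, then 3.7% formaldehyde fix. HCS fluorescence imaging, 20x; bidirectional fit vs DMSO baseline.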

[20] = APR_HepG2_MitoMass_1hr: Apredica 1-hour HepG2 Assay for Mitochondrial Mass (AID 2282674); settings: high-content imaging, actives raise or lower the signal
Procedure, shortened: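 HepG2 cells dosed 1 hr with 0.39-200 uM compound (0.5% DMSO), duplicate wells. Mitochondria stained with 250 nM MitoTracker Red CMXRos for 30 min before formaldehyde fixation, imaged at 20x by ArrayScan; bidirectional fit versus DMSO.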

## Cc1c(F)c(F)c(COC(=O)C2C(/C=C(\Cl)C(F)(F)F)C2(C)C)c(F)c1F (centres undefined)
[1]
  outcome: inactive
[2]
  outcome: inactive
[3]
  outcome: inactive
[4]
  outcome: inactive
[5]
  outcome: inactive
[6]
  outcome: inactive
[7]
  outcome: inactive
[8]
  outcome: inactive
[9]
  outcome: inactive
[10]
  outcome: inactive
[11]
  outcome: inactive
[12]
  outcome: inactive
[13]
  outcome: inactive
[14]
  outcome: inactive
[15]
  outcome: inactive
[16]
  outcome: inactive

## Fc1ccc(Oc2ccnc3cc(Cl)cc(Cl)c23)cc1
[1]
  outcome: inactive
[2]
  outcome: inactive
[3]
  outcome: inactive
[4]
  outcome: inactive
[5]
  outcome: inactive
[7]
  outcome: inactive
[8]
  outcome: inactive
[9]
  outcome: inactive
[10]
  outcome: inactive
[11]
  AC50: 100 µM (active)
[12]
  outcome: inactive
[13]
  AC50: 109 µM (active)
[14]
  outcome: inactive
[15]
  outcome: inactive
[16]
  outcome: inactive

## CCNc1nc(Cl)nc(NCC)n1
[1]
  outcome: inactive
[2]
  outcome: inactive
[17]
  outcome: inactive
[4]
  outcome: inactive
[5]
  outcome: inactive
[18]
  outcome: inactive
[7]
  outcome: inactive
[8]
  outcome: inactive
[9]
  outcome: inactive
[10]
  outcome: inactive
[11]
  outcome: inactive
[12]
  outcome: inactive
[13]
  outcome: inactive
[19]
  outcome: inactive
[14]
  outcome: inactive
[15]
  outcome: inactive
[16]
  outcome: inactive

## CCCN(CCC)c1c([N+](=O)[O-])cc(S(N)(=O)=O)cc1[N+](=O)[O-]
[1]
  AC50: 108 µM (active)
[2]
  outcome: inactive
[17]
  AC50: 66.6 µM (active)
[4]
  AC50: 61.6 µM (active)
[20]
  outcome: inactive
[7]
  outcome: inactive
[8]
  AC50: 34.9 µM (active)
  outcome: inactive
[9]
  outcome: inactive
[10]
  AC50: 68.3 µM (active) and 117 µM (active)
  outcome: inactive
[12]
  AC50: 109 µM (active)
  outcome: inactive
[13]
  AC50: 35.4 µM (active) and 38.4 µM (active)
  outcome: inactive
[14]
  AC50: 164 µM (active) and 113 µM (active)
  outcome: inactive
[16]
  AC50: 27.2 µM (active) and 57.9 µM (active) and 34 µM (active)
  outcome: inactive

## CON(C)C(=O)Nc1ccc(Cl)c(Cl)c1
[1]
  outcome: inactive
[2]
  outcome: inactive
[17]
  outcome: inactive
[4]
  outcome: inactive
[5]
  outcome: inactive
[20]
  outcome: inactive
[7]
  outcome: inactive
[8]
  AC50: 31.2 µM (active)
[9]
  outcome: inactive
[10]
  outcome: inactive
[11]
  outcome: inactive
[12]
  outcome: inactive
[13]
  outcome: inactive
[14]
  outcome: inactive
[15]
  outcome: inactive
[16]
  outcome: inactive

## CS/C(C)=N/OC(=O)N(C)SN(C)C(=O)O/N=C(\C)SC
[1]
  outcome: inactive
[2]
  AC50: 0.164 µM (active)
[4]
  outcome: inactive
[5]
  outcome: inactive
[18]
  AC50: 29.7 µM (active)
[20]
  outcome: inactive
[7]
  outcome: inactive
[8]
  outcome: inactive
[9]
  outcome: inactive
[10]
  outcome: inactive
[11]
  AC50: 47.4 µM (active)
[12]
  outcome: inactive
[13]
  outcome: inactive
[14]
  outcome: inactive
[15]
  outcome: inactive
[16]
  outcome: inactive
